# Measurements published in PubChem BioAssay (NCI).
# Compounds without any hit were thinned out: in the full panel of roughly 83,000, 20% have a hit.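 The endpoint reported here, percent growth, reads 100 for growth as untreated, 0 for no net growth and -100 for all cells dead.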 A number with no mark means an inactive call. Active and inactive are the calls of the source. Rule for the calls: active = growth percent below 10; inactive = the rest.
# Columns and labels:
# Assay in all cases: NCI-60 one-dose screen, 48 h (100 = growth as untreated, 0 = no growth, -100 = all killed)
# Details in all cases: 10 µM unless noted
# NCI-H23 lung = test system: NCI-H23 lung
# NCI-H322M lung = test system: NCI-H322M lung
# HOP-62 NSCLC = test system: HOP-62 NSCLC
# NCI-H460 lung = test system: NCI-H460 lung
# HOP-92 NSCLC = test system: HOP-92 NSCLC
# A549/ATCC NSCLC = test system: A549/ATCC NSCLC
# 786-0 renal = test system: 786-0 renal
# DU-145 prostate = test system: DU-145 prostate
# K-562 leukemia = test system: K-562 leukemia
# MALME-3M melanoma = test system: MALME-3M melanoma
# MDA-MB-231 breast = test system: MDA-MB-231 breast
# RXF 393 renal = test system: RXF 393 renal
# SF-268 CNS = test system: SF-268 CNS
# SF-295 CNS = test system: SF-295 CNS
# SF-539 CNS = test system: SF-539 CNS
# UACC-257 melanoma = test system: UACC-257 melanoma
# M14 melanoma = test system: M14 melanoma
# HCT-15 colon = test system: HCT-15 colon
# NCI-H522 lung = test system: NCI-H522 lung
# COLO 205 colon = test system: COLO 205 colon
Compound,growth (NCI-H23 lung),growth (NCI-H322M lung),growth (HOP-62 NSCLC),growth (NCI-H460 lung),growth (HOP-92 NSCLC),growth (A549/ATCC NSCLC),growth (786-0 renal),growth (DU-145 prostate),growth (K-562 leukemia),growth (MALME-3M melanoma),growth (MDA-MB-231 breast),growth (RXF 393 renal),growth (SF-268 CNS),growth (SF-295 CNS),growth (SF-539 CNS),growth (UACC-257 melanoma),growth (M14 melanoma),growth (HCT-15 colon),growth (NCI-H522 lung),growth (COLO 205 colon)
CCCCN1CCN(c2ccc3nc(-c4ccc5nc(-c6ccc(C(F)(F)F)cc6)[nH]c5c4)[nH]c3c2)CC1,-85.1% (active),-94.1% (active),-78.5% (active),-79.9% (active),-13.5% (active),-71.9% (active),-84.9% (active),-95.5% (active),-65.8% (active),-74.2% (active),-88.9% (active),-82% (active),-71.8% (active),-84% (active),-92.8% (active),-16.2% (active),-63.5% (active),-79% (active),,
Oc1ccc(-c2nc(-c3ccc4oc5ccc(-c6[nH]c(-c7ccc(O)cc7)nc6-c6ccccc6)cc5c4c3)c(-c3ccccc3)[nH]2)cc1,43.9%,78.6%,73.3%,,25.7%,65.8%,86.4%,89%,22.7%,43.1%,59.5%,84.9%,63.5%,15.6%,79.4%,34.5%,65.5%,78.8%,59.4%,53.8%
c1ccc(CNc2nc(Nc3ccccc3)nc3ccccc23)cc1,64.6%,46.5%,-9% (active),,-2.52% (active),29.6%,38.5%,40.5%,33.6%,-7.75% (active),66.8%,2.83% (active),50.7%,-61.1% (active),40.2%,14.4%,55%,72.6%,40.7%,75.1%
CNCCNc1nc2ccccc2c2c(=O)c3cc(F)ccc3sc12,90.9%,42.4%,46%,-65.8% (active),19.2%,-56.3% (active),42.5%,12%,-47.1% (active),68.1%,19.5%,62%,44.3%,95.2%,71.6%,54.4%,1.91% (active),13.6%,,
COc1ccc(N)c(-c2cc3c(c4c2[nH]c2ccc(OC)cc24)CCCC3)c1,91.2%,71.5%,70.4%,,72.2%,64.1%,78.3%,83.7%,76.8%,108%,77.6%,87.1%,73.8%,88.8%,98%,67.9%,78.5%,58.6%,57.1%,102%
CC(=O)SC1CC(=O)C=C2CCC3C4CCC(=O)OC4(C)CCC3C21C (stereo unspecified),111%,120%,106%,,97.6%,105%,101%,116%,103%,195%,,,105%,,94.9%,100%,97.7%,106%,92.7%,116%
O=C(Cn1cc(COc2ncnc3c2cnn3-c2ccccc2)nn1)Nc1ccccn1,96.6%,93.6%,91.5%,,75.2%,94.2%,104%,101%,96.7%,94.5%,85.2%,112%,92.9%,102%,89.1%,98.4%,97.4%,,87.6%,
CN1C(=O)N(C)C2(c3ccccc3)n3c(s/c(=C\c4ccccc4)c3=O)=NNC12c1ccccc1 (stereo unspecified),97.2%,95.3%,101%,,89.5%,89.1%,98.3%,93%,71.2%,86.9%,85.1%,86.8%,96.9%,97.3%,93.1%,98.3%,83.4%,,84.3%,112%
COc1ccc(/C=C2/SC(=O)N(CC(=O)N3CCN(c4cc5c(cc4F)c(=O)c(C(=O)O)cn5C4CC4)CC3)C2=O)cc1,100%,99%,97.6%,,113%,92.2%,97.3%,115%,110%,98.5%,103%,117%,101%,101%,91.1%,91.9%,103%,109%,87.1%,108%
Nc1cccc(Nc2cc(S(=O)(=O)O)c(N)c3c2C(=O)c2ccccc2C3=O)c1,109%,124%,114%,,132%,102%,111%,119%,101%,105%,107%,119%,101%,118%,101%,97%,103%,96.7%,82.5%,110%
COc1ccc2[nH]c(O)c(N=NC(=O)c3oc4ccccc4c3C)c2c1,10.6%,30.6%,-24.1% (active),,-44% (active),-23.6% (active),-66.9% (active),17.6%,42.5%,-29.5% (active),23.8%,-36.2% (active),57.7%,5.05% (active),37.5%,50%,28.7%,41.1%,54.3%,22.8%
CN1CCN(Cc2ccc(C(=O)Nc3cncc(C#Cc4cnc5cccnn45)c3)cc2C(F)(F)F)CC1,47.5%,54.4%,70.9%,,34.4%,58.5%,57.2%,36.1%,6.75% (active),28.3%,41%,50.5%,60.3%,80.2%,32.9%,19.2%,34.4%,38.8%,40.2%,39.3%
Cc1ccc2cc3c(N)c4c(C)ccc(C)c4nc3nc2c1,89.4%,72.4%,76.3%,,29.4%,45.1%,54.2%,80.5%,-18.6% (active),-77% (active),7.18% (active),45.1%,17.4%,-45.8% (active),-68% (active),-78.8% (active),-79.1% (active),10.8%,-23.9% (active),-53.3% (active)
O=C1c2cc(I)ccc2Oc2cc([N+](=O)[O-])ccc2N1c1ccc(Cl)cc1F,87.7%,93.4%,89.9%,,88.3%,78.2%,98%,97.9%,49.4%,84.9%,78.4%,99%,79.1%,92%,92.8%,94.1%,97.7%,57.4%,65.7%,106%
CC1=C(C(=O)OCC2CCN(C(=O)OC(C)(C)C)CC2)[C@H](c2cccc(C#N)c2)C2=C(CC(C)(C)CC2=O)N1,65.7%,68.4%,70.3%,,86.3%,46.1%,62.8%,52.5%,24.3%,66.1%,59.7%,83.2%,52.5%,40.5%,48%,70%,50.4%,23.7%,8.74% (active),50.9%
O=C1C(Cl)=C(NCc2ccco2)C(=O)c2ccccc21,37.3%,115%,37%,,103%,47.4%,113%,15.6%,70.6%,54.6%,68.1%,101%,103%,75.8%,115%,58.7%,77.4%,81.3%,75.9%,84.8%
